Assay [1] concerns the target DNA dC->dU-editing enzyme APOBEC-3G (Homo sapiens) (UniProt Q9HC16). Put plainly: qHTS for inhibitors of Vif-A3G interactions: Validation (AID 588379; active means well fitted curve in the direction sought with a large enough effect; an effect the other way counts as inactive or inconclusive; further: 0% is about no effect). The gist of the method: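 Yellow fluorescence (Ex 488, Em 500-530) of Vif-coexpressing HeLa A3G-eYFP cells, scanned by Acumen cytometer, reports blocked A3G degradation. Cells plated at 700/well overnight at 37 deg C before compound addition, then a further overnight compound incubation at 37 deg C.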
For orientation: Quantitative high-throughput screening tests each substance at several concentrations.

The target in assay [2] is Estrogen receptor (Homo sapiens) (UniProt P03372). As to the kind of experiment: qHTS assay for small molecule agonists of estrogen receptor alpha signaling (AID 588514). Further: nearly all actives have a fitted effect of over 70% in size. Further: potency means the concentration at half of the fitted maximal effect.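 On activation: 0% = vehicle only and 100% = reference agonist.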 An outline of the steps: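 Efficacy is expressed against 20 nM 17-beta-estradiol (100%) and DMSO basal (0%); EC50 from Hill equation. Assay: beta-lactamase reporter in ER-alpha-UAS-bla HEK 293 cells, 18 h compound incubation, CCF4 detection.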

The target of assay [3] is Glucocorticoid receptor (Homo sapiens) (UniProt P04150). As to the kind of experiment: qHTS assay for small molecule agonists of glucocorticoid receptor signaling (AID 588532; active means well fitted curve in the direction sought with a large enough effect in the signal ratio, with a control signal flat; the % refers to the signal ratio;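 further: 100% = dexamethasone at 0.1 µM and 0% = DMSO only wells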). To be noted: HeLa MMTV-bla, beta-lactamase ratio, agonist, 18 h; stronger effect = higher value; percent of dexamethasone control, DMSO zero. An outline of the steps: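 Titration series, up to 92 uM, applied to GRE-bla HeLa cells for 18 h at 37 C. Detection by CCF4 FRET substrate after 2 h at RT.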

The target in assay [4] is Androgen receptor (Homo sapiens) (UniProt P10275). As to the kind of experiment: qHTS assay for small molecule antagonists of androgen receptor signaling (AID 588516; active means well fitted curve in the direction sought with a large enough effect in the signal ratio, with a control signal flat, not every such curve was filed as active; the % refers to the signal ratio; further: potency means the concentration at half of the fitted maximal effect). The gist of the method:
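Antagonist mode: inhibition of R1881-stimulated (10 nM final) bla reporter in GeneBLAzer AR HEK 293 cells, 16 h at 37C, compounds titrated. IC50 and efficacy from Hill-equation fits of 405/460–530 nm FRET ratios.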

The target of assay [5] is Glucocorticoid receptor (Homo sapiens) (UniProt P04150). Put plainly: qHTS assay for small molecule antagonists of glucocorticoid receptor signaling (AID 588533; active means well fitted inhibition curve with a large enough effect in the signal ratio, with a control signal flat, not every such curve was filed as active; the % refers to the signal ratio;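 further: cells stimulated with 2 nM dexamethasone as agonist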; further: potency means the concentration at half of the fitted maximal effect). The gist of the method:
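Antagonist-mode qHTS: compound titrations added to GRE-bla HeLa cells, then dexamethasone 2 nM final; 18 h, 37 C. CCF4 FRET fluorescence normalized to dexamethasone and DMSO; IC50 from Hill fit.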

The nature of assay [6]: qHTS assay for small molecule antagonists of peroxisome proliferator-activated receptor delta signaling (AID 588535).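 Further: cells co-treated with a PPAR-delta agonist as stimulator during compound exposure.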 The following applies: HEK293T PPARd-UAS-bla, beta-lactamase FRET ratio, 18 h; 460 nm channel. The gist of the method: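 Inhibition of PPAR-delta response element-driven beta-lactamase expression is measured in HEK293T cells exposed to a compound titration series for 18 hrs at 37 C. Half-maximal inhibition comes from Hill equation fitting.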

The nature of assay [7]: qHTS for Inhibitors of ATXN expression: Validation (AID 588378; active means well fitted curve in the direction sought with a large enough effect; an effect the other way counts as inactive or inconclusive; further: nearly all actives have a fitted effect of over 75% in size; further: potency means the concentration at half of the fitted maximal effect). An outline of the steps:
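Luciferase luminescence (Bright-Glo) from an ATXN2-FFLuc HEK293 line after 24 h compound exposure at 37 °C, preceded by a CellTiter-Fluor fluorescence viability read. Serial dilutions of a reference ATXN2 inhibitor and a luciferase inhibitor served as controls.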

For assay [8], the target named is Estrogen receptor (Homo sapiens) (UniProt P03372). Put plainly: qHTS assay for small molecule antagonists of estrogen receptor alpha signaling (AID 588513; active means well fitted curve in the direction sought with a large enough effect in the signal ratio, with a control signal flat, not every such curve was filed as active; the % refers to the signal ratio; further: on the % scale 0 is the no-effect control and ±100 the full control effect). The gist of the method: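 Antagonist mode: inhibition of 0.5 nM 17-beta-estradiol-driven beta-lactamase reporter in HEK 293 ER-alpha-UAS-bla cells, 18 h at 37C, CCF4 readout after 2 h at RT. Normalised to estradiol and DMSO; titration fitted to Hill.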

For assay [9], the target named is Bile acid receptor (Homo sapiens) (UniProt Q96RI1). As to the kind of experiment: qHTS assay for small molecule antagonists of farnesoid X receptor signaling (AID 588526). Further: on the % scale 0 is the no-effect control and ±100 the full control effect. The gist of the method:
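Concentration-response titrations were fitted to the Hill equation for half-maximal inhibition and maximal response, with data normalised to 50 uM chenodeoxycholic acid and DMSO control wells. Cells: FXR-UAS-bla HEK293T, dialyzed FBS.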

Assay [10] concerns the target Androgen receptor (Homo sapiens) (UniProt P10275). As to the kind of experiment: qHTS assay for small molecule agonists of androgen receptor signaling (AID 588515; active means well fitted curve in the direction sought with a large enough effect in the signal ratio, with a control signal flat; the % refers to the signal ratio; further: on the % scale 0 is the no-effect control and ±100 the full control effect). To be noted: AR-UAS-bla HEK293, beta-lactamase ratio, agonist 16 h; stronger effect = higher value. The gist of the method: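 Stimulation of an AR-responsive β-lactamase reporter in GripTite HEK293 cells was measured after 16 h compound exposure at 37 °C, via CCF4 fluorescence after 2 h RT. EC50 from Hill fits, normalized to R1881 at 30 nM.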

The structures appear in SMILES notation. Several values for one entry are separate records, joined by “and”; a condition that tells them apart may be missing. Equal values may be shown once. Inconclusive results are not listed. Activity calls are given as the source filed them. Unless noted, the call rests on the fitted dose curve.

Sequence of Androgen receptor (Homo sapiens) (P10275 whole entry, looked up): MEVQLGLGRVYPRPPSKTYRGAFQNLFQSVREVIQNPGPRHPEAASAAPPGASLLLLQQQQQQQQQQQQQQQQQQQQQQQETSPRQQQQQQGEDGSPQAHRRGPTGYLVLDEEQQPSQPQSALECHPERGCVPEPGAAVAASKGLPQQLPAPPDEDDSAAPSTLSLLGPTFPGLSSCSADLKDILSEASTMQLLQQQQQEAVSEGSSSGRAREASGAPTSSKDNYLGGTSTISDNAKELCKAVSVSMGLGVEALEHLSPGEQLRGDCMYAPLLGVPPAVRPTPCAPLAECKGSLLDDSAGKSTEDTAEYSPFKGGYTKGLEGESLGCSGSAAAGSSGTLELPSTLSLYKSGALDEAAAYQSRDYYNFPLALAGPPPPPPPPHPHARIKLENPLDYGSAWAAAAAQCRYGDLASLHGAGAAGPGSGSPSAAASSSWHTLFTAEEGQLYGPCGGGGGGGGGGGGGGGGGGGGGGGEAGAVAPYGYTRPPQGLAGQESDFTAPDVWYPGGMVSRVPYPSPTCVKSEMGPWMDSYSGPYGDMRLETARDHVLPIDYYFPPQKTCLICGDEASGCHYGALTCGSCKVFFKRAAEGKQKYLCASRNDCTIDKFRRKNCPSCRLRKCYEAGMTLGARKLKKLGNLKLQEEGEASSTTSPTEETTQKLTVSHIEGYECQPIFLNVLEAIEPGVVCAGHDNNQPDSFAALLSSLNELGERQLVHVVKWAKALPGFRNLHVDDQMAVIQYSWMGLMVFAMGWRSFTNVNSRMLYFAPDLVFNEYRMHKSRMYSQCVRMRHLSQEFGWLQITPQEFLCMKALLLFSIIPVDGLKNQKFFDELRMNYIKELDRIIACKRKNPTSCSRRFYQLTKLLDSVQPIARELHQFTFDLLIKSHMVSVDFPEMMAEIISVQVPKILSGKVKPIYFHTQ
Sequence of Estrogen receptor (Homo sapiens) (P03372 whole entry, looked up): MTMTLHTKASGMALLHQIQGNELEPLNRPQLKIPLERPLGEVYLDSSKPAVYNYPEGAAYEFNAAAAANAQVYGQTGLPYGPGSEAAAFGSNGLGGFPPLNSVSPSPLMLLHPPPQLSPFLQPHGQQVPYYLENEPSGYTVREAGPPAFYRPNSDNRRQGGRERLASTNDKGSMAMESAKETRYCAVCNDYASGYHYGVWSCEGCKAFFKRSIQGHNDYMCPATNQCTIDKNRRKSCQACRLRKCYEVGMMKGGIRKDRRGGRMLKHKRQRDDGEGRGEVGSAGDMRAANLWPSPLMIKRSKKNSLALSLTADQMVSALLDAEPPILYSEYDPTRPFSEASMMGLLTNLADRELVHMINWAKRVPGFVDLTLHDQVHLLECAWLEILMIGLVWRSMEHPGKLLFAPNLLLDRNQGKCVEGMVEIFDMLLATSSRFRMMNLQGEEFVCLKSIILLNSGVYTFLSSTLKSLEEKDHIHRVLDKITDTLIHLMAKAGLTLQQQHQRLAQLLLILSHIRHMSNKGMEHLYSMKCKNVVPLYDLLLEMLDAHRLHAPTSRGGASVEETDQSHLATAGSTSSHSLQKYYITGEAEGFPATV
Sequence of Glucocorticoid receptor (Homo sapiens) (P04150 whole entry, looked up): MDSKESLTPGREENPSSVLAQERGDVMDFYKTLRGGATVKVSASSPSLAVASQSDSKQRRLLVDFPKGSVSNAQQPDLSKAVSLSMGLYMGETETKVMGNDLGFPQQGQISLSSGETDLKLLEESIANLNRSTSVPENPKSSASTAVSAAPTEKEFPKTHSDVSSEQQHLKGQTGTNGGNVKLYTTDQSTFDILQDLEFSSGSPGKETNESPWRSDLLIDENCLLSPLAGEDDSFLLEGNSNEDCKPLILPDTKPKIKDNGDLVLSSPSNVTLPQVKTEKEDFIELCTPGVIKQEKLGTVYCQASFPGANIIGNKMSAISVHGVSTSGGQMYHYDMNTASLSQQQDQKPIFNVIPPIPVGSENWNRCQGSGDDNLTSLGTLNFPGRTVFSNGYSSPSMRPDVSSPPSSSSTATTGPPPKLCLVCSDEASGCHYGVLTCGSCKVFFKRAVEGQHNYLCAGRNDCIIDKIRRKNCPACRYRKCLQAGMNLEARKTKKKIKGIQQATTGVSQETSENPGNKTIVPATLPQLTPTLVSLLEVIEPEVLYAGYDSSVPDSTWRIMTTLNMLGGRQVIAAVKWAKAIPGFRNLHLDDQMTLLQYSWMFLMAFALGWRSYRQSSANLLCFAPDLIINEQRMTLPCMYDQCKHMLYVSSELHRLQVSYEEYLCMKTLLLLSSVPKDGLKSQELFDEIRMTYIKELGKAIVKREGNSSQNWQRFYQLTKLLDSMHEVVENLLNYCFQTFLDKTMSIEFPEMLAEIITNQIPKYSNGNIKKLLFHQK
Sequence of DNA dC->dU-editing enzyme APOBEC-3G (Homo sapiens) (Q9HC16 whole entry, looked up): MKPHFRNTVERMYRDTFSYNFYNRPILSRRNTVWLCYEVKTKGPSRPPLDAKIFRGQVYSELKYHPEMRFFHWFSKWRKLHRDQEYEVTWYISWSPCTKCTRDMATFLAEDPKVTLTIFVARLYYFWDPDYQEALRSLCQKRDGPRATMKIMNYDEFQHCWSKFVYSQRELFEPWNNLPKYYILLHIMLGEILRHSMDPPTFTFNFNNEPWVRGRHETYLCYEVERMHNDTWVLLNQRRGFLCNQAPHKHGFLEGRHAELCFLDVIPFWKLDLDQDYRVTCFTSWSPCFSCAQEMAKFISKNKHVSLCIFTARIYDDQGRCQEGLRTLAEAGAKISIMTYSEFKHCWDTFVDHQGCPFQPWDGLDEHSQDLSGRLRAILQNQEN
Sequence of Bile acid receptor (Homo sapiens) (Q96RI1 whole entry, looked up): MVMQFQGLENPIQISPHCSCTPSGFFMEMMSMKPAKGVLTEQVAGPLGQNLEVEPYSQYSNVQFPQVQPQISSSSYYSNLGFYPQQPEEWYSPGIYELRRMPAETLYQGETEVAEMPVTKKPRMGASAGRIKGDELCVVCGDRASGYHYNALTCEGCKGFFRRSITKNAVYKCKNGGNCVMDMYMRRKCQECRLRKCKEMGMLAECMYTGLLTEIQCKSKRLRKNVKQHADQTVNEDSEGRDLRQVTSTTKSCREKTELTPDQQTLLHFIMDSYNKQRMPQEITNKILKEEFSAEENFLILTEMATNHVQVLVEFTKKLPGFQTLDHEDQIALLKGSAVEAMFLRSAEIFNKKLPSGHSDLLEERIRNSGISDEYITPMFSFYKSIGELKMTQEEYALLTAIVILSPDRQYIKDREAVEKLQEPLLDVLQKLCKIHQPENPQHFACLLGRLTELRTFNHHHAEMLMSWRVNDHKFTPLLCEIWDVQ

For `Cc1ccc(OC[C@H](O)[C@H](C)NC(C)C)c2c1CCC2`, the outcome in assay [1] was inactive.
In the case of `CC(=O)S[C@@H]1CC2=CC(=O)CC[C@]2(C)[C@H]2CC[C@@]3(C)[C@@H](CC[C@@]34CCC(=O)O4)[C@H]12`, in [2], the Potency result was “inactive”. For the same molecule, in [3], the activation was -13.6% (inactive).
Turning to `O=S(=O)(c1ccccc1)N(CC(F)(F)F)c1ccc(C(O)(C(F)(F)F)C(F)(F)F)cc1`, in assay [2], the Potency result was “inactive”. Further, the Potency in assay [4] was 44.7 µM (active); in assay [5], 39.8 µM (active). Moreover, the activation in [3] is 3.66% (inactive). In addition, the max response in assay [6] is -29.6%.
As to `NCCCC(=O)O`, the Potency result in assay [7] is “inactive”. Also, the call in assay [1] was inactive.
With `C=Cc1ccccc1`, the molecule was classed as inactive in assay [8]. Also, the Potency entry in [2] was “inactive”. For the same molecule, in assay [6], the max response was -7.04% and -9%.
For the molecule `COc1ccc2[nH]c(=O)c3c(c2c1)OC(C)(C)C=C3`, in assay [1], the molecule was classed as inactive.
Same read-out and setting: then `COc1cc(C[C@H]2C(=O)OC[C@@H]2Cc2ccc(OC)c(OC)c2)ccc1O`, with “inactive”.
With `COC(C)=O`, the molecule was classed as inactive in assay [8] and in assay [9]. Also, the Potency entry in [2] and in assay [5] was “inactive” in each case. Also, in assay [3], the activation was -4.63% (inactive). Moreover, the max response in [6] is 27.1%.
`O=C(O)CC(O)(CC(=O)O)C(=O)O`: the Potency entry in assay [2] and in [5] was “inactive” throughout. The max response in assay [6] is -9.3% and -1.59% and -15.8%.
As to `CN(C)Cc1ccccc1`, the values for the activation in assay [10] and in assay [3] were -4.67% (inactive) and -2.09% (inactive), respectively. Moreover, the Potency result in assay [5] is “inactive”. Further, in assay [6], the max response is -30.1%.
`CN(C)CCCn1cc(C2=C(c3c[nH]c4ccccc34)C(=O)NC2=O)c2ccccc21`: the call in [1] was inactive.
Take `CC(=O)C1=C(O)C=C2Oc3c(C(C)=O)c(O)c(C)c(O)c3[C@]2(C)C1=O`: in assay [1], the molecule was classed as inactive.
The same measure, in the same setting: then `CCc1ccccc1OC[C@@H](O)CN[C@H]1CCCc2ccccc21`, with “inactive”.
On to `CN[C@H]1CC[C@@H](c2ccc(Cl)c(Cl)c2)c2ccccc21`, for which the Potency in assay [7] is 14.1 µM (active).
As for `CCCCCCCCCC(=O)O`, the activation in assay [10] was -19.5% (inactive) and -1.38% (inactive); in [3], -0.446% (inactive). Also, the Potency result in assay [4] and in assay [5] was “inactive” in each case. Besides, in assay [6], the max response came out at 24%.
Regarding `CCCCCCCC/C=C\CCCCCCCC(=O)OC[C@@H](O)[C@H]1OC[C@H](O)[C@H]1O`, the Potency in [2] is 2 µM (active). Moreover, the Potency result in assay [5] is “inactive”. In [6], the max response was -7.22%.

The values above are taken from PubChem BioAssay (NCATS).
